Source: PubChem BioAssay (NCATS)
Records with an inconclusive call do not appear. Entries that show only a call come without a potency. Active and inactive are the calls of the source. Calls come from the whole dose curve; as a rule, active = well fitted inhibition curve with a large enough effect; inconclusive = small, poorly fitted or top-dose-only effect; inactive = no such curve, though single readings can be large or run the other way.

These compounds were tested against Rap guanine nucleotide exchange factor 4 (Homo sapiens) (UniProt Q8WZA2) (assay: Confirmatory qHTS for antagonist of cAMP-regulated guanine nucleotide exchange factor 4 (EPAC2) (AID 1645885; note: nearly all actives have a fitted effect of over 25% in size; note: potency is the fitted concentration of half-maximal effect)). Conditions: EPAC2 Rap1B-BODIPY-GDP exchange fluorescence, biochemical; series mostly up to 12.7 µM.
Chain of Rap guanine nucleotide exchange factor 4 (Homo sapiens) (Q8WZA2 whole entry, looked up): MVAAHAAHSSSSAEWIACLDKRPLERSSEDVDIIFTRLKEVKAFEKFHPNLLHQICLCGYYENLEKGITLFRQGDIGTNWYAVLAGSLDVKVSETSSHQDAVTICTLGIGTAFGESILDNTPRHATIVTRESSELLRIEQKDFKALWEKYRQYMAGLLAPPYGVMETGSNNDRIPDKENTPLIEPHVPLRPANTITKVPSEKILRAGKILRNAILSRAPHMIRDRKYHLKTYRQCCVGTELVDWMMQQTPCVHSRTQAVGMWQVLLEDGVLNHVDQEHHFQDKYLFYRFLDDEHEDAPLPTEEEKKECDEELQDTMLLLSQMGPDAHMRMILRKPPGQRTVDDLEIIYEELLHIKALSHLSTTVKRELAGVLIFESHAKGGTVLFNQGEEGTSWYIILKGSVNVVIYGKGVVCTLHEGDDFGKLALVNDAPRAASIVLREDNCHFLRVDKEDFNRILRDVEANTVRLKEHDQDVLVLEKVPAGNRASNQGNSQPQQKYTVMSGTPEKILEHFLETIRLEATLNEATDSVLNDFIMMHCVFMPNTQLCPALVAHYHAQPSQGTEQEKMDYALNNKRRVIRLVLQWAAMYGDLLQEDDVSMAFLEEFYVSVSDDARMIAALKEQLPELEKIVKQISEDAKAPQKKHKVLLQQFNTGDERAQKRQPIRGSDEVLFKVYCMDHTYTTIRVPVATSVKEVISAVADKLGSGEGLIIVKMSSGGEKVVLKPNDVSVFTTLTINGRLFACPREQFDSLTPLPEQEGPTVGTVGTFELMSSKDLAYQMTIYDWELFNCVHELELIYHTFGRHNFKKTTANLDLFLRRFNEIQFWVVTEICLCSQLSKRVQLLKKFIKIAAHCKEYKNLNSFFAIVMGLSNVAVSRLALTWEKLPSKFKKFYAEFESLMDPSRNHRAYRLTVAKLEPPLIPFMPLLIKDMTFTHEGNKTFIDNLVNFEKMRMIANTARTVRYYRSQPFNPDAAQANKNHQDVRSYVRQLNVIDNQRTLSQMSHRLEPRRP

Question: `COc1ccccc1C(CCN(Cc1ccccc1)C(C)=O)c1ccco1` (stereo not given) was tested. Which Potency did it give?
Answer: inactive

Question: With `CCCN1C(=O)c2ccccc2NC1c1ccc(Cl)c(Cl)c1` (stereo not given) as the compound, how does the Potency read?
Answer: inactive

Question: `COc1ccc(CCn2c(=N)c(C(=O)NC3CCCCC3)cc3c(=O)n4ccccc4nc32)cc1` was tested. Which Potency did it give?
Answer: inactive

Question: For `CCCCN(C(=O)Cn1ncc(Cl)c(Cl)c1=O)c1c(N)n(CC(C)C)c(=O)[nH]c1=O`, which Potency is on record?
Answer: inactive

Question: For `O=S(=O)(NCCC1=CCCCC1)c1ccc(OC(F)(F)F)cc1`, which Potency is on record?
Answer: inactive

Question: `O=C(/C=C/c1ccc(Br)o1)NCc1ccccc1` was tested. Which Potency did it give?
Answer: inactive

Question: For `Cc1ccc(/C=C/C(=O)Nc2nnc(SCc3ccc(C#N)cc3)s2)o1`, which Potency is on record?
Answer: inactive

Question: `COc1ccc(C(=O)NC2(C(F)(F)F)NC(=O)N(CCCc3ccccc3)C2=O)c(OC)c1OC` (stereo not given) was tested. Which Potency did it give?
Answer: inactive

Question: How did the Potency turn out when `O=C(CSc1nc(-c2ccc(F)cc2)nc2ccc(F)cc12)Nc1cccc(C(=O)O)c1` was run?
Answer: inactive

Question: For `COc1ccc(C2=NN(c3ccccc3)C(c3cn(CCC(=O)O)nc3-c3ccccc3)C2)cc1` (stereo not given), which Potency is on record?
Answer: inactive

Question: Which Potency does the source give for `C=CCc1ccccc1OCCSc1nc(-c2ccc(C(C)(C)C)cc2)nc2cc(=O)[nH]n12` here?
Answer: inactive

Question: How did the Potency turn out when `Cc1ccc2oc(=O)n(CCOc3ccccc3C)c2c1` was run?
Answer: inactive

Question: Which Potency does the source give for `COc1cc2c(cc1OC)C(c1cccs1)N(C(=O)C(C)C)CC2` (stereo not given) here?
Answer: inactive

Question: `COc1ccc2c(c1)c(=O)oc1c(C)c(OCc3cc(C(=O)O)oc3C)ccc12` was tested. Which Potency did it give?
Answer: inactive

Question: With `Cc1ccc(Cc2cnc(N3C(=N)SC(c4ccccc4)C3=O)s2)cc1` (stereo not given) as the compound, how does the Potency read?
Answer: inactive

Question: How did the Potency turn out when `O=C(CSc1nc(-c2ccccc2)nc2c1Cc1ccccc1O2)Nc1ccc(C(=O)O)cc1` was run?
Answer: inactive

Question: Which Potency does the source give for `COc1ccccc1Cc1c(-c2ccco2)nc2c(C)cc(Br)cn12` here?
Answer: inactive

Question: Which Potency does the source give for `CCc1ccc(OCC2c3cc(OC)c(OC)cc3CCN2C(C)=O)cc1` (stereo not given) here?
Answer: 42.6 µM (active)

Question: Which Potency does the source give for `CC1(Cc2cc(Cl)ccc2C(F)(F)F)C(=O)Nc2cc(F)ccc21` (stereo not given) here?
Answer: inactive

Question: Which Potency does the source give for `Cc1cccc(CN2C(=O)c3ccccc3Sc3ccc(C(=O)N4CCCC4)cc32)c1` here?
Answer: inactive

Question: For `CCOC(=O)N1CCC(Nc2nc3ccccc3n3cnnc23)CC1`, which Potency is on record?
Answer: inactive

Question: Which Potency does the source give for `CC(C)c1ccc(S(=O)(=O)Nc2ccc3c(c2)OCO3)cc1` here?
Answer: inactive

Question: How did the outcome turn out when `O=C(Nc1cc(C(F)(F)F)ccc1Cl)c1nc2ccccc2nc1N1CCCCC1` was run?
Answer: inactive [at 12.7 µM]

Question: `CCOC(=O)C(C(C)C)C(N)Cc1ccc(F)cc1` (stereo not given) was tested. Which Potency did it give?
Answer: inactive

Question: `CCCCOc1cccc(C2C(C(=O)c3ccc(C)o3)=C(O)C(=O)N2c2nnc(C)s2)c1` (stereo not given) was tested. Which Potency did it give?
Answer: inactive

Question: For `COc1ccc(-c2[nH]c(-c3ccc(F)cc3)nc2SCC(=O)Nc2ccc(OC)c(OC)c2)cc1`, which Potency is on record?
Answer: inactive

Question: For `CCCc1nc2c(Cl)cc(C(F)(F)F)cn2c1Cc1ccc(OC)cc1C`, which Potency is on record?
Answer: inactive

Question: With `O=C(O)C1CC(c2ccc(F)cc2)=NO1` (stereo not given) as the compound, how does the Potency read?
Answer: inactive

Question: `COc1cccc(OCc2cc(/C=N/Nc3ccc(C(=O)O)cc3)ccc2OC)c1` was tested. Which Potency did it give?
Answer: inactive

Question: For `CC(C)(C)C(=O)Nc1cccc(C(=O)OCc2cc(=O)n3nc(C4CCCCC4)sc3n2)c1`, which outcome is on record?
Answer: inactive [at 12.7 µM]

Question: Which Potency does the source give for `c1cc(-c2cc3nc(NC4CCCCC4)ccn3n2)ccc1OCCN1CCOCC1` here?
Answer: inactive

Question: How did the Potency turn out when `CC(=O)c1c(C)[nH]c(C(=O)OCC(=O)c2ccc3c(c2)NC(=O)CO3)c1C` was run?
Answer: inactive

Question: `Cc1nc2c(C(=O)NCc3ccc(F)cc3)c[nH]n2c(=O)c1Cl` was tested. Which Potency did it give?
Answer: inactive

Question: Which Potency does the source give for `CC(=O)Nc1ccc(NC(=S)NC(=O)/C=C/c2ccco2)cc1` here?
Answer: inactive

Question: Which Potency does the source give for `Cn1c(/N=C/c2c(O)ccc3ccccc23)nc2ccccc21` here?
Answer: inactive

Question: How did the Potency turn out when `O=C(O)COc1ccc(/C=N/NC(=O)c2ccc(-c3csc(Nc4ccc(Cl)cc4)n3)cc2)cc1` was run?
Answer: inactive

Question: Which Potency does the source give for `O=c1cc(CSc2nc3ccccc3c(=O)[nH]2)c2ccc(O)cc2o1` here?
Answer: inactive

Question: For `O=C(CCC(=O)N1CCSc2ccccc21)NCc1cccc(Br)c1`, which Potency is on record?
Answer: inactive

Question: For `COc1ccc(/C=C2/SC(=O)N(CCC(=O)Nc3ccc(S(=O)(=O)Nc4nccs4)cc3)C2=O)cc1`, which Potency is on record?
Answer: inactive

Question: For `CCCn1nc([N+](=O)[O-])c(C(C#N)c2nc3ccccc3o2)c(Cl)c1=O` (stereo not given), which Potency is on record?
Answer: 37.9 µM (active)

Each compound was assayed against Rap guanine nucleotide exchange factor 3 (Homo sapiens) (UniProt O95398) (assay: Counterscreen qHTS for antagonist of cAMP-regulated guanine nucleotide exchange factor 3 (EPAC1) (AID 1645888;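 note: fluorescence loss as bound BODIPY-GDP is released from Rap1B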)). Conditions: Rap1B-BODIPY-GDP nucleotide exchange, fluorescence; series mostly up to 154 µM.
Chain of Rap guanine nucleotide exchange factor 3 (Homo sapiens) (O95398 whole entry, looked up): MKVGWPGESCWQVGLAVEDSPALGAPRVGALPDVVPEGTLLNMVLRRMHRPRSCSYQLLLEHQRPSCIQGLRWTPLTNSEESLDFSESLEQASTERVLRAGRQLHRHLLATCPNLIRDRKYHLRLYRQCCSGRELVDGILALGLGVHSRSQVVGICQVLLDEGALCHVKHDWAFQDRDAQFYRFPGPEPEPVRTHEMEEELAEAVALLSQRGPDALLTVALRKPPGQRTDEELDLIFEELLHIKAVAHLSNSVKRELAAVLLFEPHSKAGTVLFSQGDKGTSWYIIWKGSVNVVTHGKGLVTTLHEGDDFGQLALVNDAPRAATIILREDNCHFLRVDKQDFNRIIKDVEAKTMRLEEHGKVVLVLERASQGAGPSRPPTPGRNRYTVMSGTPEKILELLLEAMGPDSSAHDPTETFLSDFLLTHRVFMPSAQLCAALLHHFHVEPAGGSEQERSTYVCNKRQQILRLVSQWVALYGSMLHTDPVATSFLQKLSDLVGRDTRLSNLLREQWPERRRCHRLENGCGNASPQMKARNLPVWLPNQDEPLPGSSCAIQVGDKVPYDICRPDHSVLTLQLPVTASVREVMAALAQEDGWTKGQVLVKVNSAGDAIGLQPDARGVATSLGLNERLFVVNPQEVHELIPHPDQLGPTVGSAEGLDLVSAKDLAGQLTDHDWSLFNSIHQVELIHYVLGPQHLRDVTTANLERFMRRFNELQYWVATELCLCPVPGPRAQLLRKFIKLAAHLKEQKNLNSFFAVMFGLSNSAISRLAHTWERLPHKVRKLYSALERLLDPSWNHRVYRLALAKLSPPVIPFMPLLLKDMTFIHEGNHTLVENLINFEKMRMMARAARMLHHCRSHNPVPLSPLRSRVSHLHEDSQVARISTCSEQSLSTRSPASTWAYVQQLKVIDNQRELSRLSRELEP
Summary of the method: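 Rap1B-BODIPY-GDP 250 nM + GDP 50 uM; cpds 7-pt, final 9.74 nM–152 uM (activator mode) or from 7.32 nM upwards (inhibitor mode); RT; FI 480/540 nm at 5 and 30 min, then ± cAMP, reread.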

Question: How did the activity change, negative = inhibition turn out when `COc1ccccc1C(CCN(Cc1ccccc1)C(C)=O)c1ccco1` (stereo not given) was run?
Answer: -15.7% [at 30.8 µM] (inactive)

Question: For `CCCN1C(=O)c2ccccc2NC1c1ccc(Cl)c(Cl)c1` (stereo not given), which activity change, negative = inhibition is on record?
Answer: -17% [at 30.8 µM] (inactive)

Question: For `COc1ccc(CCn2c(=N)c(C(=O)NC3CCCCC3)cc3c(=O)n4ccccc4nc32)cc1`, which Potency is on record?
Answer: inactive

Question: `CCCCN(C(=O)Cn1ncc(Cl)c(Cl)c1=O)c1c(N)n(CC(C)C)c(=O)[nH]c1=O` was tested. Which activity change, negative = inhibition did it give?
Answer: -8.9% [at 30.8 µM] (inactive)

Question: With `O=S(=O)(NCCC1=CCCCC1)c1ccc(OC(F)(F)F)cc1` as the compound, how does the activity change, negative = inhibition read?
Answer: -5.33% [at 30.8 µM] (inactive)

Question: How did the activity change, negative = inhibition turn out when `O=C(/C=C/c1ccc(Br)o1)NCc1ccccc1` was run?
Answer: 13% [at 30.8 µM] (inactive)

Question: `Cc1ccc(/C=C/C(=O)Nc2nnc(SCc3ccc(C#N)cc3)s2)o1` was tested. Which Potency did it give?
Answer: inactive

Question: How did the activity change, negative = inhibition turn out when `COc1ccc(C(=O)NC2(C(F)(F)F)NC(=O)N(CCCc3ccccc3)C2=O)c(OC)c1OC` (stereo not given) was run?
Answer: -10.8% [at 30.8 µM] (inactive)

Question: How did the Potency turn out when `O=C(CSc1nc(-c2ccc(F)cc2)nc2ccc(F)cc12)Nc1cccc(C(=O)O)c1` was run?
Answer: inactive

Question: Which Potency does the source give for `COc1ccc(C2=NN(c3ccccc3)C(c3cn(CCC(=O)O)nc3-c3ccccc3)C2)cc1` (stereo not given) here?
Answer: inactive

Question: How did the Potency turn out when `C=CCc1ccccc1OCCSc1nc(-c2ccc(C(C)(C)C)cc2)nc2cc(=O)[nH]n12` was run?
Answer: inactive

Question: For `Cc1ccc2oc(=O)n(CCOc3ccccc3C)c2c1`, which activity change, negative = inhibition is on record?
Answer: -6.86% [at 30.8 µM] (inactive)

Question: How did the Potency turn out when `COc1cc2c(cc1OC)C(c1cccs1)N(C(=O)C(C)C)CC2` (stereo not given) was run?
Answer: inactive

Question: For `COc1ccc2c(c1)c(=O)oc1c(C)c(OCc3cc(C(=O)O)oc3C)ccc12`, which Potency is on record?
Answer: inactive

Question: For `Cc1ccc(Cc2cnc(N3C(=N)SC(c4ccccc4)C3=O)s2)cc1` (stereo not given), which activity change, negative = inhibition is on record?
Answer: -12.3% [at 30.8 µM] (inactive)

Question: How did the Potency turn out when `O=C(CSc1nc(-c2ccccc2)nc2c1Cc1ccccc1O2)Nc1ccc(C(=O)O)cc1` was run?
Answer: inactive

Question: With `COc1ccccc1Cc1c(-c2ccco2)nc2c(C)cc(Br)cn12` as the compound, how does the activity change, negative = inhibition read?
Answer: -14.6% [at 30.8 µM] (inactive)

Question: For `CCc1ccc(OCC2c3cc(OC)c(OC)cc3CCN2C(C)=O)cc1` (stereo not given), which Potency is on record?
Answer: inactive

Question: For `CC1(Cc2cc(Cl)ccc2C(F)(F)F)C(=O)Nc2cc(F)ccc21` (stereo not given), which activity change, negative = inhibition is on record?
Answer: -15.8% [at 30.8 µM] (inactive)

Question: With `Cc1cccc(CN2C(=O)c3ccccc3Sc3ccc(C(=O)N4CCCC4)cc32)c1` as the compound, how does the Potency read?
Answer: inactive

Question: `CCOC(=O)N1CCC(Nc2nc3ccccc3n3cnnc23)CC1` was tested. Which activity change, negative = inhibition did it give?
Answer: -12.2% [at 30.8 µM] (inactive)

Question: Which Potency does the source give for `CC(C)c1ccc(S(=O)(=O)Nc2ccc3c(c2)OCO3)cc1` here?
Answer: inactive

Question: For `O=C(Nc1cc(C(F)(F)F)ccc1Cl)c1nc2ccccc2nc1N1CCCCC1`, which Potency is on record?
Answer: inactive

Question: Which Potency does the source give for `CCOC(=O)C(C(C)C)C(N)Cc1ccc(F)cc1` (stereo not given) here?
Answer: inactive

Question: For `CCCCOc1cccc(C2C(C(=O)c3ccc(C)o3)=C(O)C(=O)N2c2nnc(C)s2)c1` (stereo not given), which Potency is on record?
Answer: inactive

Question: For `COc1ccc(-c2[nH]c(-c3ccc(F)cc3)nc2SCC(=O)Nc2ccc(OC)c(OC)c2)cc1`, which Potency is on record?
Answer: inactive

Question: With `CCCc1nc2c(Cl)cc(C(F)(F)F)cn2c1Cc1ccc(OC)cc1C` as the compound, how does the activity change, negative = inhibition read?
Answer: -8.15% [at 30.8 µM] (inactive)

Question: `O=C(O)C1CC(c2ccc(F)cc2)=NO1` (stereo not given) was tested. Which activity change, negative = inhibition did it give?
Answer: -15.4% [at 30.8 µM] (inactive)

Question: With `COc1cccc(OCc2cc(/C=N/Nc3ccc(C(=O)O)cc3)ccc2OC)c1` as the compound, how does the activity change, negative = inhibition read?
Answer: -4.72% [at 30.8 µM] (inactive)

Question: For `CC(C)(C)C(=O)Nc1cccc(C(=O)OCc2cc(=O)n3nc(C4CCCCC4)sc3n2)c1`, which Potency is on record?
Answer: inactive

Question: For `c1cc(-c2cc3nc(NC4CCCCC4)ccn3n2)ccc1OCCN1CCOCC1`, which Potency is on record?
Answer: inactive

Question: For `CC(=O)c1c(C)[nH]c(C(=O)OCC(=O)c2ccc3c(c2)NC(=O)CO3)c1C`, which Potency is on record?
Answer: inactive

Question: For `Cc1nc2c(C(=O)NCc3ccc(F)cc3)c[nH]n2c(=O)c1Cl`, which Potency is on record?
Answer: inactive

Question: How did the Potency turn out when `CC(=O)Nc1ccc(NC(=S)NC(=O)/C=C/c2ccco2)cc1` was run?
Answer: inactive

Question: Which Potency does the source give for `Cn1c(/N=C/c2c(O)ccc3ccccc23)nc2ccccc21` here?
Answer: inactive

Question: Which Potency does the source give for `O=C(O)COc1ccc(/C=N/NC(=O)c2ccc(-c3csc(Nc4ccc(Cl)cc4)n3)cc2)cc1` here?
Answer: inactive

Question: For `O=c1cc(CSc2nc3ccccc3c(=O)[nH]2)c2ccc(O)cc2o1`, which Potency is on record?
Answer: inactive

Question: For `O=C(CCC(=O)N1CCSc2ccccc21)NCc1cccc(Br)c1`, which activity change, negative = inhibition is on record?
Answer: 0.997% [at 30.8 µM] (inactive)

Question: For `COc1ccc(/C=C2/SC(=O)N(CCC(=O)Nc3ccc(S(=O)(=O)Nc4nccs4)cc3)C2=O)cc1`, which Potency is on record?
Answer: inactive

Question: `CCCn1nc([N+](=O)[O-])c(C(C#N)c2nc3ccccc3o2)c(Cl)c1=O` (stereo not given) was tested. Which Potency did it give?
Answer: inactive
